NS1 function inh: inhibitors of influenza NS1 protein function. Potency, µM (doses to about 46.1 µM), without a hit: top-dose activity, positive = more growth. actives 0.4% (n = 270,000); further: potency means the concentration at half of the fitted maximal effect; actives are rising curves; nearly all actives have a fitted effect of over 50% in size
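Compounds were scored for reversing the slow growth caused by influenza A NS1 in S. cerevisiae, measured by optical density at 600 nm. Assay medium contained 2% galactose at pH 6.0; NS1-free yeast of the same strain were the positive control.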
SARS PLpro yeast: blocks SARS-CoV papain-like protease in a yeast assay. S. cerevisiae expressing SARS-CoV PLpro, growth rescue. Potency, µM (top dose mostly 32.9 µM), without a hit: at the top dose activity, positive = growth rescue, usual class: activators. actives 0.19% (n = 330,000). AID 485353; further: potency means the concentration at half of the fitted maximal effect; 0% is about no effect; nearly all actives have a fitted effect of over 55% in size
Shiga toxin inh: inhibitors of Shiga toxin in Vero cells; Vero cells, Shiga toxin protein synthesis inhibition reporter; inhibition, % at 38.7 µM; actives 9.2% (n = 290,000); in the data active means inhibition mostly above about 28%, no sharp cut-off; inactive means mostly below about 43%; further: 0% is about no effect
CHX counter: counter-screen hit for Shiga toxin inhibitors, cycloheximide | max response, % | cell reporter, cycloheximide protein synthesis inhibition counterscreen | actives 12% (n = 300,000); in the data active means max response mostly above about 13%, no sharp cut-off; inactive means mostly below about 14%; further: read at 38.3 µM for the half of the compounds with a filed dose; 0% is about no effect
TbPYK inhibitor: T. brucei pyruvate kinase inhibition; Q57TT1; TbPYK enzyme, Kinase-Glo Plus ATP luminescence, 45 min; Potency, µM (series often up to 76.8 µM), for inactives: at the highest dose activity, negative = inhibition, actives largely listed as inhibitors; actives 0.12% (n = 410,000); active means well fitted curve in the direction sought with a large enough effect; an effect the other way counts as inactive or inconclusive; further: potency means the concentration at half of the fitted maximal effect; on the % scale 0 is the no-effect control and ±100 the full control effect; nearly all actives have a fitted effect of over 50% in size
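Luminescence from Kinase-Glo Plus, added after a 45-minute room-temperature reaction, served as the end-point read-out. The enzyme and substrate were preincubated with compound before ADP (130 uM final) initiated turnover. Concentration-effect curves came from normalized qHTS data.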
LmPK inh: inhibitors of Leishmania mexicana pyruvate kinase | purified LmPK, Kinase-Glo ATP luminescence, 1 h | Potency, µM (series often up to 57.5 µM), for the others: at the highest dose activity change, negative = inhibition, actives largely listed as inhibitors | AID 1721 | actives 0.37% (n = 290,000) | Q27686; active means well fitted curve in the direction sought with a large enough effect; an effect the other way counts as inactive or inconclusive; further: potency means the concentration at half of the fitted maximal effect; on the % scale 0 is the no-effect control and ±100 the full control effect
Target sequence (Q27686 whole entry, looked up): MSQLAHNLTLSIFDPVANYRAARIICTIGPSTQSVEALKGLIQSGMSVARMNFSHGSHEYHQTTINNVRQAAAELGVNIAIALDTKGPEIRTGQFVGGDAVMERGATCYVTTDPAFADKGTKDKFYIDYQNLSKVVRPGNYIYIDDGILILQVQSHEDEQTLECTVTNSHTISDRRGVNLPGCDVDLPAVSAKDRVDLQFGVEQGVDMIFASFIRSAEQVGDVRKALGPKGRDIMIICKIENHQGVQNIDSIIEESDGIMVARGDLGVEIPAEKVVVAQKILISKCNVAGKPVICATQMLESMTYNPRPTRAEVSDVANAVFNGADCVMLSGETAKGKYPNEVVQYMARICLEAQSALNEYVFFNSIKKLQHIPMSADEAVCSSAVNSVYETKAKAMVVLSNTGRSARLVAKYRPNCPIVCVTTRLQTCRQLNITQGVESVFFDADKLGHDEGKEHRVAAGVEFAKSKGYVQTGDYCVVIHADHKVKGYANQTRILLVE
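Purified LmPK (0.1 nM) with 0.5 mM PEP and 0.1 mM ADP in imidazole buffer pH 7.2 with MgCl2/KCl, 1 h at room temperature. ATP formed was read by luciferase luminescence and normalized to no-enzyme and uninhibited controls.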
* = called active by the depositor; ? = inconclusive; . = no result shown; [ ] = dose if it differs, or a comment. This excerpt belongs to a sample that is enriched for hits. Unless noted, the call rests on the fitted dose curve.

SMILES	NS1 function inh	SARS PLpro yeast	Shiga toxin inh	CHX counter	TbPYK inhibitor	LmPK inh
CCOC(=O)c1c(C)[nH]c(C(=O)Cn2c(=O)oc3ccccc32)c1C	-4%	-10%	16	30*	2%	3%
CCC(=N\NC(=O)COc1ccccc1OC)/C(CC)=N/NC(=O)COc1ccccc1OC	.	-7%	.	.	2%	.
Cc1cc(=Nc2ccc3c(c2)c(N)cc(C)[n+]3C)nc(N)n1C	-49%	.	.	.	.	.
N/C(=N\OC(=O)c1ccc(Cl)cc1Cl)c1ccccn1	-55%	-4%	-20	-8	-32%	7.1µM*
CCOC(=O)C1=CCN(S(=O)(=O)c2ccccc2Cl)C1c1cccc(C)c1 (configuration not stated)	.	.	.	.	2%	.
Cc1cc(=O)n2nc(-c3ccc(C(F)(F)F)cc3)sc2n1	8%	8%	10	33*	37%	1%
Cc1cc(C(=O)CSc2nnc(-c3cccs3)o2)c(C)n1-c1ccccc1	8%	-5%	77*	12*	0%	2%
N#Cc1cn(-c2ccccc2)nc1-c1ccc2c(c1)OCCO2	0%	3%	64*	24*	-3%	2%
CC1CCCCC1NC(=S)Nc1ccc(Cl)cc1Cl (configuration not stated)	-2%	-3%	31*	12	-7%	-4%
O=C(O)CCSC1=NCCN1	1%	.	.	.	.	.
O=C(COc1ccc(Cl)cc1Cl)Nc1ccc(C(=O)Nc2ccccc2C(=O)O)cc1	?	3%	45	35*	7%	1%
COc1cc(C(=O)NCCNc2nc3ccc(C)cc3cc2C#N)cc(OC)c1OC	3%	-3%	-10	1	-5%	-2%
O=C(Nc1nnc(-c2ccccc2F)s1)c1cccnc1	.	0%	45*	23*	1%	-5%
CC(C)CN(C(=O)CN(C)CC(=O)Nc1ccccc1C#N)c1c(N)n(CC(C)C)c(=O)[nH]c1=O	.	-6%	.	.	15%	.
S=C(NCCc1ccccc1)Nc1cnc2ccccc2c1	.	-1%	61*	31*	-7%	1%
O=C(CN1CCCC1)Nc1ccccc1Cl	-4%	0%	-2	5	7%	3%
COc1ccc(NC(=O)N2CC3(CCN(S(C)(=O)=O)CC3)C2)cc1	.	.	.	.	1%	.
CCOc1cc(/C=N/NC(=O)N/N=C/c2ccc(O)c(OCC)c2)ccc1O	.	.	.	.	-4%	.
CCOC(=O)c1cn2ccc(C)cc2n1	-3%	-1%	77*	29*	-22%	-10%
CN(C)c1ccc(CNC(=O)C2CCN(C(=O)c3ccc(-n4ccc5ccccc54)s3)CC2)cc1	.	.	.	.	-9%	.
Cc1csc(NC(=O)CSc2ncc(-c3ccccc3)[nH]2)n1	-13%	-7%	10	30*	-7%	0%
Cc1ccc(-c2nn(C)c(=O)c3ccccc23)cc1S(=O)(=O)NCCN1CCOCC1	5%	-1%	-9	-3	-3%	1%
COc1ccc2c(c1)[nH]c1c(=O)n(/N=C/c3ccc(OC)c(CN4CCCCC4)c3)cnc12	1%	0%	-9	-1	-7%	4%
O=C(NCc1ccco1)c1ccc2c(c1)N(Cc1cccc(Cl)c1)C(=O)c1ccccc1S2=O (configuration not stated)	.	.	.	.	4%	.
O=C(CSc1nc(-c2ccc(F)cc2)[nH]c1-c1ccccc1)NCC1CCCO1 (configuration not stated)	.	.	.	.	3%	.
SMILES	NS1 function inh	SARS PLpro yeast	Shiga toxin inh	CHX counter	TbPYK inhibitor	LmPK inh
COc1ccccc1-n1c(-c2ccccc2F)nc2ccccc2c1=O	.	.	.	.	-9%	.
CC(C)Oc1ccc(C(=O)NN2C(=O)NC3(CCCCC3)C2=O)cc1	.	-2%	.	.	-4%	.
Cc1ccc(C(=O)N/C(=C/c2ccc(Cl)cc2)C(=O)N2CCOCC2)cc1	-2%	3%	-2	-3	1%	1%
COc1ccc(-c2cc(=O)oc3cc(OCC(=O)Nc4ccccn4)ccc23)cc1	12%	2%	26*	26*	-17%	2%
Cc1nc(C)c(-c2csc(Nc3ncccc3C)n2)s1	-31%	-11%	56*	43*	1%	-3%
Cc1ccc(NC(=O)Nc2nnc(-c3ccccc3F)s2)cc1	-4%	2%	19	18	4%	2%
O=C(NCC1COc2ccccc2O1)c1ccc(-n2cncn2)c([N+](=O)[O-])c1 (configuration not stated)	.	1%	.	.	-1%	.
O=C(CSc1nnc2ccccn12)N1CCc2ccccc21	.	-7%	62*	20*	1%	-2%
O=C(NNc1c2ccccc2nc2ccccc12)c1ccccc1O	-7%	4%	27	25*	-5%	-7%
COC(=O)C[C@H]1c2cc(C(F)(F)F)ccc2S(=O)(=O)N1Cc1ccc(OC)cc1	.	.	.	.	4%	.
N#Cc1c(C#N)c(SSc2c(C#N)c(C#N)c(N)n2-c2ccccc2)n(-c2ccccc2)c1N	.	.	.	.	0.89µM*	.
COCCNC(=S)N/N=C/c1c2ccccc2cc2ccccc12	-4%	-1%	40	7	2%	4%
Cc1ccnn1CC(=O)N/N=C/c1c[nH]c2ccccc12	0%	1%	1	2	2%	3%
CN1CCN(C=NC2=NN(c3cccc(C(F)(F)F)c3)CC2)CC1	-11%	-17%	20	21*	-8%	2%
COc1ccccc1OCc1nc2ccccc2[nH]1	-14%	2%	51*	52*	6%	-17%
Cc1ccc(-n2cc(CN3CCN(Cc4nccn4C)CC3)c(-c3ccc(F)cc3)n2)cc1	3%	-1%	57	15*	-9%	3%
O=C(CN(C(=O)Cn1nnc(-c2ccc(F)cc2)n1)c1cccc(F)c1)NC1CCCC1	-7%	4%	-7	-5	0%	8%
CCCCN(CC)CCCNC(=O)Nc1sc2nc3n(c(=O)c2c1C)CCC(C)CC3 (configuration not stated)	.	.	.	.	-1%	.
COc1ccc(SCC(CC(C)C)N2CCN(C)CCC2=O)cc1 (configuration not stated)	.	.	53*	25*	.	.
O=C(N/N=C/c1cccs1)C(=O)N1CCCC1	4%	0%	48	28*	2%	-4%
Cc1ccc(-c2cn(-c3cccc(Cl)c3)c(S(=O)(=O)CC(=O)Nc3cccc(C)c3)n2)cc1	.	.	.	.	-11%	.
CN(C)C(=O)CSc1nnc2sc3ccccc3n12	-2%	?	19	-1	-1%	-2%
CSc1nc2nc(C)c(CCC(=O)OCC(=O)Nc3ccc(F)cc3)c(C)n2n1	.	5%	.	.	-1%	.
Cc1c(C(=O)NCc2ccco2)sc2nc(-c3ccccc3)cn12	-210%	-14%	66*	54*	0%	-2%
CCOC(=O)C1(Cc2cccc(Cl)c2)CCCN(C(=O)CCOC)C1 (configuration not stated)	1%	-1%	18	13*	11%	2%
CSCCC(=O)N1CCCC(N2CCN(c3cccc(C(F)(F)F)c3)CC2)C1 (configuration not stated)	-9%	1%	-2	-3	-6%	0%
O=C(COc1ccccc1Cl)Nc1ccc(Cl)cn1	-16%	2%	63*	39*	-1%	-1%
